The record followed here is PubChem BioAssay (EPA / NIEHS).

Results filed as inconclusive are left out. The source made the active and inactive calls. Rule for the calls, unless noted: active = hit-call score of the fitted dose curve at least 0.9, where 1 is the maximum; inactive = score below 0.9.

Read-out in assay [1]: Interleukin-1 alpha (IL1a), IL1A (gene 3552)
Description: BSK_LPS_IL1a: BioMAP Diversity Plus: LPS Assay for Interleukin-1 alpha (IL1a) Biomarker Activity (AID 2283080). The note with it: primary human HUVEC with PBMC; actives raise or lower the signal. Summed up:
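Measured: IL-1 alpha via ELISA at 24 h in LPS-activated human umbilical vein endothelium–PBMC co-culture. Baseline: DMSO, bidirectional fitting.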

Assay [2] is described as follows: BSK_LPS_PGE2: BioMAP Diversity Plus: LPS Assay for Prostaglandin E2 (PGE2) Biomarker Activity (AID 2283082). The note with it: primary human HUVEC with PBMC; actives raise or lower the signal. In a few lines: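 Endpoint derived from bidirectional curve fitting versus DMSO of ELISA-measured PGE2 in LPS-stimulated human primary vascular co-culture (HUVEC with PBMC) harvested at 24 h.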

Read-out in assay [3]: Macrophage colony-stimulating factor (MCSF), CSF1 (gene 1435)
The assay is described as follows: BSK_LPS_MCSF: BioMAP Diversity Plus: LPS Assay for Macrophage colony-stimulating factor (MCSF) Biomarker Activity (AID 2283083). The note with it: primary human HUVEC with PBMC; actives raise or lower the signal. In a few lines:
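Compound is added to a human vascular primary co-culture of umbilical vein endothelium and blood mononuclear cells. After 24 h, M-CSF is quantified by ELISA. Signal changes are fitted in both directions against DMSO.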

Read-out in assay [4]: Tissue Factor, F3 (gene 2152)
Description: BSK_LPS_TissueFactor: BioMAP Diversity Plus: LPS Assay for Tissue Factor Biomarker Activity (AID 2283084). The note with it: primary human HUVEC with PBMC; actives raise or lower the signal. Summed up:
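In this co-culture system of umbilical vein endothelium with PBMC, stimulated with LPS, cell-surface CD142 is detected by ELISA at 24 h. Endpoint values derive from bidirectional fitting, DMSO serving as baseline.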

Read-out in assay [5]: Tumor necrosis factor (Homo sapiens) (UniProt P01375)
The assay is described as follows: BSK_LPS_TNFa: BioMAP Diversity Plus: LPS Assay for Tumour Necrosis Factor alpha (TNFa) Biomarker Activity (AID 2283085). The conditions noted are these: primary human HUVEC with PBMC; actives raise or lower the signal. In a few lines: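 Primary human vascular co-culture of HUVEC and PBMC; TNFa ELISA 24 h after treatment, analysed as increase or decrease relative to DMSO control.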

Read-out in assay [6]: Vascular cell adhesion molecule 1 (VCAM1), VCAM1 (gene 7412)
Description: BSK_LPS_VCAM1: BioMAP Diversity Plus: LPS Assay for Vascular cell adhesion molecule 1 (VCAM1) Biomarker Activity (AID 2283086). The conditions noted are these: primary human HUVEC with PBMC; actives raise or lower the signal. In a few lines:
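Primary human vascular co-culture (umbilical vein endothelium plus PBMC) stimulated with LPS received chemical; 24 h later VCAM-1 was read by ELISA. Overt cytotoxicity was assessed by sulforhodamine B staining of parallel cultures at the same time point.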

Read-out in assay [7]: CD38, CD38 (gene 952)
Description: BSK_SAg_CD38: BioMAP Diversity Plus: SAg Assay for CD38 Biomarker Activity (AID 2283087). The note with it: primary human HUVEC with PBMC; actives raise or lower the signal. Summed up: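 Fluorescence ELISA of cell-surface CD38 served as the read-out, with either increase or decrease fitted against DMSO controls. Cells were a human umbilical vein endothelium plus PBMC co-culture under SEB/TSST-1 stimulation, measured 24 h after dosing.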

Read-out in assay [8]: CD40, CD40 (gene 958)
The assay is described as follows: BSK_SAg_CD40: BioMAP Diversity Plus: SAg Assay for CD40 Biomarker Activity (AID 2283088). The note with it: primary human HUVEC with PBMC; actives raise or lower the signal. Summed up:
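Fluorescence ELISA read-out of CD40 from umbilical vein endothelium plus peripheral blood mononuclear cells, sampled 24 h after dosing. Values come from bidirectional curve fitting with DMSO as baseline.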

Read-out in assay [9]: CD69, CD69 (gene 969)
The assay is described as follows: BSK_SAg_CD69: BioMAP Diversity Plus: SAg Assay for CD69 Biomarker Activity (AID 2283089).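 For AC50: cell surface CD69 protein quantified by ELISA with fluorescence detection.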 The conditions noted are these: primary human HUVEC with PBMC; actives raise or lower the signal. Summed up:
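HUVEC co-cultured with PBMC were dosed with chemical, and CD69 was measured by ELISA with fluorescence read-out 24 h later. Bidirectional curve fitting used DMSO as negative control and activity baseline.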

Read-out in assay [10]: Monocyte Chemoattractant Protein-1 (MCP1), CCL2 (gene 6347)
The assay is described as follows: BSK_SAg_MCP1: BioMAP Diversity Plus: SAg Assay for Monocyte Chemoattractant Protein-1 (MCP1) Biomarker Activity (AID 2283090). The note with it: primary human HUVEC with PBMC; actives raise or lower the signal. In a few lines:
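MCP-1 levels in the endothelial–PBMC SAg co-culture were quantified by ELISA at 24 h post-dosing; both increases and decreases versus DMSO scored. Cytotoxicity monitored by SRB total protein in parallel cultures.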

Read-out in assay [11]: E-selectin (Homo sapiens) (UniProt P16581)
Description: BSK_SAg_Eselectin: BioMAP Diversity Plus: SAg Assay for Eselectin Biomarker Activity (AID 2283091). The conditions noted are these: primary human HUVEC with PBMC; actives raise or lower the signal. In a few lines:
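Primary human endothelial cells and peripheral blood mononuclear cells were co-cultured and exposed to chemical for 24 hours. E-selectin levels were then quantified by ELISA, with bidirectional curve fitting normalised to DMSO controls.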

Read-out in assay [12]: Monokine induced gamma interferon (MIG), CXCL9 (gene 4283)
The assay is described as follows: BSK_SAg_MIG: BioMAP Diversity Plus: SAg Assay for Monokine induced gamma interferon (MIG) Biomarker Activity (AID 2283092). The note with it: primary human HUVEC with PBMC; actives raise or lower the signal. In a few lines:
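HUVEC plus human PBMC co-culture, chemicals dosed and MIG (CXCL9) quantified by ELISA at 24 h. Bidirectional curve fitting against DMSO as negative control and baseline, so both gain and loss of signal count as activity.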

Assay [13] can be described thus: BSK_SAg_PBMCCytotoxicity: PBMC Cytotoxicity Assessment in the BioMAP Diversity Plus: SAg Assay (AID 2283093).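 For AC50: PBMC superantigen activated with SEB plus TSST-1 one hour after compound addition.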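 Note: PBMC viability measured as Alamar Blue reduction fluorescence at 546/580 nm; fitted both ways against DMSO so a hit may be loss or gain of signal.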 The note with it: primary human HUVEC with PBMC. Summed up: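 Compound added to 75,000 PBMC/well for 1 h; SEB and TSST-1 then added at 20 ng/mL final each; 90 h incubation; Alamar Blue 6 h; read 546/580 nm ex/em. Activity fitted bidirectionally relative to DMSO baseline.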

Read-out in assay [14]: Interleukin-8 (IL8), CXCL8 (gene 3576)
Description: BSK_SAg_IL8: BioMAP Diversity Plus: SAg Assay for Interleukin-8 (IL8) Biomarker Activity (AID 2283094). The note with it: primary human HUVEC with PBMC; actives raise or lower the signal. Summed up: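 In this co-culture of human umbilical vein endothelium with peripheral blood mononuclear cells, IL-8 is assayed by ELISA at 24 h. DMSO serves as baseline for bidirectional curve fitting.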

Assay [15] is described as follows: BSK_SAg_Proliferation: Cell Proliferation Assessment in the BioMAP Diversity Plus: SAg Assay (AID 2283095).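 Note: relative cell number as total protein by SRB absorbance in sub-confluent culture.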 The note with it: primary human HUVEC with PBMC. In a few lines: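 Readout is SRB-stained protein (560 nm) in a primary human HUVEC and PBMC co-culture; sub-confluent cultures are read at 96 h. Activity is fitted bidirectionally using DMSO as baseline.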

Assay [16] in a line: BSK_SAg_SRB: Viability Assessment in the BioMAP Diversity Plus: SAg Assay (AID 2283096).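 Note: cells read one day after compound addition; hits may be either gain or loss of signal compared with DMSO.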 The note with it: primary human HUVEC with PBMC. Summed up:
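Total protein by sulforhodamine B staining, 24 h after dosing, in HUVEC–PBMC co-culture; DMSO-referenced bidirectional fitting.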

The target of assay [17] is human CYP1A1, CYP1A1 (gene 1543) (UniProt P04798). The assay is described as follows: NVS_ADME_hCYP1A1: NovaScreen (NVS) CYP450-related Enzyme Activity (ADME) Assay for human CYP1A1 (AID 2283100; active = hit-call score of the fitted dose curve at least 0.9, where 1 is the maximum). Summed up:
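Compounds first went through duplicate single-concentration testing at 10 uM against purified CYP1A1. Those passing a threshold such as 30% inhibition entered singleton dose-response, highest concentration 20 uM. Signal was fluorescence measured after 1 hour.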

In assay [18] the target is human CYP19A1, CYP19A1 (gene 1588) (UniProt P11511). Description: NVS_ADME_hCYP19A1: NovaScreen (NVS) CYP450-related Enzyme Activity (ADME) Assay for human CYP19A1 (AID 2283098; active = hit-call score of the fitted dose curve at least 0.9, where 1 is the maximum). Summed up:
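Biochem, cell-free; recombinant enzyme + specific substrate; fluorescence intensity at 0.5 h post-dose; 10 uM duplicate primary, conc. series for actives; acetonitrile = negative control/baseline; positive and negative controls on every plate.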

Sequence of E-selectin (Homo sapiens) (P16581 whole entry, looked up): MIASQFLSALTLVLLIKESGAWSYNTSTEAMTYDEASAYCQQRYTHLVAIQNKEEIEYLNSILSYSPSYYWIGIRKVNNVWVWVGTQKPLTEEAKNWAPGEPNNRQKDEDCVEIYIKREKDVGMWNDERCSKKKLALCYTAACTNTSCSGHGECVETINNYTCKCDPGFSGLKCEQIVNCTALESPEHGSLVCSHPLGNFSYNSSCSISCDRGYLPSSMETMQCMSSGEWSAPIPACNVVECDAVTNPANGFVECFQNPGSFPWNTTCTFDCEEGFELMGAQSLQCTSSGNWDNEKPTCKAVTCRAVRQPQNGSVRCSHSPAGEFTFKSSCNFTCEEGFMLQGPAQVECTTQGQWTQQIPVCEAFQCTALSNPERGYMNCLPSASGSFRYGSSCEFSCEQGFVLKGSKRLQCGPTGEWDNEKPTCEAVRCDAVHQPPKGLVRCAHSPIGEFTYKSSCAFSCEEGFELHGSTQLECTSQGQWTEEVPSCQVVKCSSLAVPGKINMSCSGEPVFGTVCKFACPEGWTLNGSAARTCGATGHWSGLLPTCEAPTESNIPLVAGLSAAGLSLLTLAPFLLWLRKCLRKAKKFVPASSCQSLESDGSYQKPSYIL
Sequence of Tumor necrosis factor (Homo sapiens) (P01375 whole entry, looked up): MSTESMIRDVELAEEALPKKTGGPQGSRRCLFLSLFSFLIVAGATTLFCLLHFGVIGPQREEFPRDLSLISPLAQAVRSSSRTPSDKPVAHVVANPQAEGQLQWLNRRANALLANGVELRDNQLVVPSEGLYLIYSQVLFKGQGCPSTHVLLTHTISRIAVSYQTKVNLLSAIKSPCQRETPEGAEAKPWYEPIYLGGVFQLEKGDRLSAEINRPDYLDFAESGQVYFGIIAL
Sequence of human CYP1A1, CYP1A1 (gene 1543) (P04798 whole entry, looked up): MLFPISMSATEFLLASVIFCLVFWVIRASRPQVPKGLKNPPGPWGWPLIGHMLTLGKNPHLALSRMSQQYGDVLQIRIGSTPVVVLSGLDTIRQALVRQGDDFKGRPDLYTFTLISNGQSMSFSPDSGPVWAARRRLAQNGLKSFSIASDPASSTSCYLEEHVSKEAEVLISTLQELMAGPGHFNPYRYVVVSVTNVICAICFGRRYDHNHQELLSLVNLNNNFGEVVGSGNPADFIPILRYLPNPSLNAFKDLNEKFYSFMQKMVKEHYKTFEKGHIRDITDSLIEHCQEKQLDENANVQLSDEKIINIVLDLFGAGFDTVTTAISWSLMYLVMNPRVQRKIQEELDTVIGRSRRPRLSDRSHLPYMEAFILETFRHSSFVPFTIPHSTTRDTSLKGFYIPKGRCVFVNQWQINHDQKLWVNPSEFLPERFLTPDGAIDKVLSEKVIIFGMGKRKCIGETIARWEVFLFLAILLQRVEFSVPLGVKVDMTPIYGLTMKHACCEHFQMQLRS
Sequence of human CYP19A1, CYP19A1 (gene 1588) (P11511 whole entry, looked up): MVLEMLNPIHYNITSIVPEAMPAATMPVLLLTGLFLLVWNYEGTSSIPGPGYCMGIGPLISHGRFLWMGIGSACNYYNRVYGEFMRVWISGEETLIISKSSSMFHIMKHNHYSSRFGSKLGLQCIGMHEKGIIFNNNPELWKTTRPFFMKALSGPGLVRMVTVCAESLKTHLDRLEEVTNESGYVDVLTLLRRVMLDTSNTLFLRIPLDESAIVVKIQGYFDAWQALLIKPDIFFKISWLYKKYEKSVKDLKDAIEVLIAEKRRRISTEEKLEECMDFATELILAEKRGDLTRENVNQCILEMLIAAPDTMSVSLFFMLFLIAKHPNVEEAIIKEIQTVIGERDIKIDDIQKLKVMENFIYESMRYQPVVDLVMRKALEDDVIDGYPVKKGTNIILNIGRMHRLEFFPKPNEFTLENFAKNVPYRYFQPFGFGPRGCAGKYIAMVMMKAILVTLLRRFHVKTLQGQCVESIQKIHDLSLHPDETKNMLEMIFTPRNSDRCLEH

Regarding `Cc1cnc(C2=NC(C)(C(C)C)C(=O)N2)c(C(=O)O)c1` (stereo not drawn), the result in [1], in assay [2], in assay [3], in [4], in assay [5] and in assay [6] was inactive. Further, the result in [7], in [8], in [9], in [10], in assay [11] and in [12] was inactive. Further, the outcome in [13], in assay [14], in assay [15] and in assay [16] was inactive.
Broadly, the AC50 is the midpoint of the concentration-response curve, whichever way the signal moves. Take `CCCCC(O)(Cn1cncn1)c1ccc(Cl)cc1Cl` (stereo not drawn): the outcome in [1], in [3], in [4], in assay [5], in assay [6] and in assay [7] was inactive. Further, the outcome in assay [8], in assay [9], in assay [10], in [12], in assay [13] and in [14] was inactive. Further, the result in assay [16] was inactive. Further, the AC50 was 3.81 µM (active) in assay [2], 22.5 µM (active) in assay [11] and 29.9 µM (active) in [15].
`CC(C)N1C(=O)N(c2ccccc2)CSC1=NC(C)(C)C`: the concentration at half-maximal activity (AC50) is 30.6 µM (active) in assay [1]; 33.2 µM (active) in assay [2]; 18.9 µM (active) in assay [3]; 32.6 µM (active) in assay [4]; 32.1 µM (active) in assay [5]; 31.6 µM (active) in assay [6]. Moreover, the concentration at half-maximal activity (AC50) in assay [7] is 30.7 µM (active); in [8] it was 33.4 µM (active); in assay [9], 30.3 µM (active); in assay [10] it was 34.5 µM (active); in assay [11], 27.3 µM (active); in assay [12], 38.8 µM (active). Further, the AC50 in assay [13] is 32.2 µM (active); in [14], 26.3 µM (active); in assay [15], 27.4 µM (active); in assay [16] it was 27.8 µM (active).
Take `COP(=S)(OC)SCn1nnc2ccccc2c1=O`: the result in [1], in [3], in assay [7], in assay [10], in [12] and in assay [13] was inactive. In addition, the result in assay [14] and in assay [16] was inactive. The half-maximal activity concentration (AC50) in assay [2] is 13.8 µM (active); in assay [4] it was 16.9 µM (active); in [5], 5.58 µM (active); in assay [6] it was 20 µM (active); in assay [8] it was 20 µM (active); in assay [9], 20 µM (active). Further, the AC50 is 10.4 µM (active) in [11], 30.2 µM (active) in assay [15] and 0.363 µM (active) in assay [17].
Consider `CC(C)Oc1cccc(NC(=O)c2ccccc2C(F)(F)F)c1`, for which the result in assay [1], in [2], in [3], in assay [4], in [5] and in assay [6] was inactive. The result in [7], in assay [8], in [9], in assay [10], in [11] and in assay [12] was inactive. Besides, the result in [13], in [14], in assay [15] and in [18] was inactive. In addition, the AC50 in assay [16] is 15.1 µM (active).
`O=c1n(Cl)c(=O)n(Cl)c(=O)n1Cl`: the outcome in [1], in assay [2], in [3], in [5], in assay [6] and in [7] was inactive. In addition, the outcome in assay [8], in [9], in assay [11], in assay [12], in assay [13] and in [14] was inactive. Further, the outcome in assay [15] and in assay [16] was inactive. Further, the AC50 was 0.966 µM (active) in assay [4] and 11.6 µM (active) in [10].
